# NALP1 yeast inh: NALP1 inflammasome inhibitors in reconstituted yeast, colorimetric, S. cerevisiae, triplicate retest. S. cerevisiae NALP1/ASC/caspase-1 growth, X-gal OD620, 72 h. inhibition, % at 10 µM. hit rate 0.61% among 280,000. AID 2071, 2009; in the data active means inhibition mostly above about 24%, no sharp cut-off; inactive means mostly below about 32%
# PfHsp90 set2: growth inhibition of PfHsp90-expressing yeast, primary screen, antimalarial PfHsp90 inhibitor project, S. cerevisiae, BacTiter-Glo luminescence, single point, set 2. BacTiter-Glo ATP, 48 h; yeast lacking PDR1 and PDR3 efflux regulators. inhibition, % at 9.4 µM. hit rate 0.32% among 310,000. AID 504621, 2011;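 active means every replicate shows inhibition above about 80%, whatever the replicate mean, limit read from the data; inconclusive means mean inhibition reaches the set limit but some replicate falls short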;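 further: 0% = DMSO neutral controls and 100% = 20 µM radicicol positive controls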
# tim23-1 inh: growth inhibitors of tim23-1 mutant yeast, primary screen, luminescence, uHTS. inhibition, % at 20 µM. S. cerevisiae tim23-1 growth, BacTiter-Glo luminescence, 24 h. hit rate 1.3% among 330,000;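 active means growth inhibition of the mutant yeast at or above 50%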;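 further: temperature-sensitive mutant grown at 25 °C; plate controls were DMSO-treated mutant yeast for no effect and medium wells lacking yeast for full effect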
# SKKanGAS inh: S. pyogenes SKKanGAS growth inhibitors in kanamycin, primary screen, streptokinase expression inhibitor project, SKKanGAS strain, BacTiter-Glo luminescence; 6 h; inhibition, % at 7.5 µM; hit rate 1.3% among 300,000; AID 1662, 2009;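 active means mean replicate score, as percent of positive control median, at least 50; inconclusive means mean below 50 but one replicate at or above 50; inactive means mean and every replicate below 50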;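 further: strain carries kanamycin resistance gene driven by streptokinase promoter and grows in 40 µg/ml kanamycin; loss of luminescence reflects streptokinase promoter inhibition or plain growth inhibition; 0% = median of DMSO wells and 100% = positive control at its reference dose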
# TIM10 inh: growth inhibitors of isogenic TIM10 control yeast, primary screen, counter-screen for tim10-1 yeast inhibitor project, luminescence, uHTS | S. cerevisiae TIM10 strain growth, BacTiter-Glo luminescence, 24 h | inhibition, % at 10 µM | hit rate 1.4% among 330,000 | AID 463195, 2010;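 active means inhibition of 40% or more at the single tested concentration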;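 further: wild-type TIM10 isogenic control strain grown at permissive 25 °C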
# tim10-1 inh: growth inhibitors of tim10-1 mutant yeast, primary screen, luminescence, uHTS. inhibition, % at 20 µM. hit rate 2.2% among 330,000. AID 463190, 2010. S. cerevisiae tim10-1 ts strain growth, BacTiter-Glo, 24 h;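 active means inhibition of at least 40%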;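 further: mutant grown at 25 °C; 0% = DMSO wells with yeast and 100% = wells holding no yeast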
# * hit, by the source's call; ? = inconclusive; . = not tested or not shown. Most compounds without a hit are left out; they make up all but 4.8% or so of the library.
SMILES,NALP1 yeast inh,PfHsp90 set2,tim23-1 inh,SKKanGAS inh,TIM10 inh,tim10-1 inh
Cc1nnc(SCc2ccc(Cl)c(Cl)c2)s1,4,-22,6,-5,2,15
CCN(CC)CCn1c2c(c(SCC(=O)Nc3nccs3)nc1=O)CCCC2,.,-17,-15,-5,7,-5
CN(CC(=O)Nc1ccccc1F)Cc1cccs1,-14,3,6,7,3,6
Fc1ccc2nc(Nc3nc4cc5c(cc4s3)OCCO5)sc2c1,14,2,35,50*,18,32
C/C=C/c1ccc(OCCOc2ccc(C=O)cc2)c(OC)c1,14,8,18,-8,-30,-6
COC(=O)C1=C(C)Nc2c(c(=O)n(C)c(=O)n2C)C1c1cccc(O)c1 (stereo not drawn),0,17,1,3,-16,8
CCC(C)Sc1cc(-c2nc3ccccn3c2NC2CCCCC2)ccc1OC (stereo not drawn),.,14,3,87*,2,40
O=C1N/C(=N\N=C\c2ccccn2)SC1Cc1cccc(SC(F)F)c1 (stereo not drawn),-6,19,-11,94*,9,28
Cc1ccc(CN(C(=O)Cn2nnc3ccccc32)C(C(=O)NCc2ccco2)c2cccs2)cc1 (stereo not drawn),18,3,20,14,11,26
S=C(Nc1ccc(Oc2ccccc2)cc1)NC1CCCC1,22,-28,42,4,16,38
O=C(Nc1nnc(-c2ccc(Br)cc2)o1)c1ccco1,.,.,32,94*,0,-5
COc1ccc(CN(Cc2nc3ccccc3c(=O)[nH]2)C(=O)NC2CCCCC2)cc1,4,-11,11,1,29,28
O=C(NCc1ccco1)c1cccs1,29*,-20,4,1,-3,-7
Cc1ccc(-n2[nH]c(C)c(/C=N/NC(=O)c3ccc(O)cc3O)c2=O)cc1,6,12,29,102*,-54,-8
COC(=O)c1cc(CSc2nc3ccccc3c(=O)n2C)oc1C,24*,-4,14,-1,4,17
O=C(CN1CCN(c2ccccc2)CC1)c1ccc2cc[nH]c2c1,38*,-15,20,1,-3,15
CC12CCC(C(=O)Nc3cccc(Cl)c3Cl)([C@H](Br)C1=O)C2(C)C (stereo partly drawn),8,-21,17,54*,15,17
COc1ccc(N2CCN(Cc3nc(N)nc(Nc4ccc(C)c(Cl)c4)n3)CC2)cc1,-4,25,44,74*,28,19
CCOC(=O)/C(C#N)=C1/CCCCCN1C,-2,-23,9,0,7,0
CCCCCCC1CC(CSc2ncn[nH]2)OC1=O (stereo not drawn),14,10,26,-16,-7,19
Cc1nnc(SCc2nc3ccccc3[nH]2)s1,-1,1,-8,0,-2,-6
c1ccc2c(c1)OCCOCCOCCOCCOc1ccccc1OCCOCCOCCO2,34,1,29,-6,12,22
CC(NC(=O)Nc1ccc(Cl)cc1)c1ccccc1 (stereo not drawn),15,12,27,1,-28,5
CCc1c(O)nc(SCC(=O)Nc2ccc(Br)cc2)n(-c2ccc(C)cc2)c1=O,35*,-8,13,7,10,10
Cc1[nH]n(-c2ccc([N+](=O)[O-])cc2)c(=O)c1C=NCCN1CCN(C(=O)c2ccc(F)cc2)CC1,-17,-18,30,22,15,36
SMILES,NALP1 yeast inh,PfHsp90 set2,tim23-1 inh,SKKanGAS inh,TIM10 inh,tim10-1 inh
COc1ccc(S(=O)(=O)NCCSCc2ccco2)cc1,34*,-5,9,-1,0,15
O=C(c1ccc(Cl)c(Cl)c1)N1CCC(=O)N(C(COCc2ccc(Cl)cc2)Cc2ccccc2)CC1 (stereo not drawn),33,-64,27,51*,14,28
CC(=O)Nc1nc2ccccc2n1Cc1ccc(Cl)cc1,15,6,19,64*,17,23
CCOc1ccc2c(=O)c(Oc3ccccc3OCC)coc2c1,44*,15,48,-2,23,23
COc1ccc(C(=O)CSc2[nH]c(=O)cc(C(F)(F)F)c2C#N)cc1,23,-21,11,66*,-23,1
O=C(NCCc1ccc([N+](=O)[O-])cc1)c1ccccc1,34*,-40,9,-9,14,6
CC(C)(C)c1ccccc1OCCCCCn1ccnc1,13,32,22,63*,13,18
CC(C)(Oc1ccc(Cl)cc1)C(=O)NC1=NN(c2ccccc2)C(=O)C1,-3,11,45,95*,13,27
COc1ccccc1NS(=O)(=O)c1cc(NC(=S)NCC2CCCO2)ccc1C (stereo not drawn),11,-1,16,56*,5,16
CC(=O)c1c(OCC(=O)O)ccc2c(C)cc(=O)oc12,.,-22,21,-4,11,-2
CCC(CC)C(=O)N(c1ccc(F)cc1)C1C=CS(=O)(=O)C1 (stereo not drawn),32,-8,-5,-2,-3,0
Cc1ccc2nc3c(cc2c1)c(NC(=O)c1ccco1)nn3CC(C)C,1,-4,16,-4,-14,1
N#CCOc1ccccc1/C=N/n1nnnc1N,0,-33,7,0,6,11
CCC/C(=N/NC(=O)c1nnn(-c2nonc2N)c1CN1CCCCC1)c1ccccc1,.,-10,6,0,8,11
CCN(CC)c1ccc(/C=N/Nc2ccc(C)cc2)c(O)c1,36,-4,.,.,.,.
O=c1[nH]c2cccnc2n1Cc1ccccc1,41*,-2,-6,0,-6,0
O=[N+]([O-])c1cccc(/C=N\N2CCN(Cc3ccccc3Cl)CC2)c1,0,-32,25,7,4,39
CCOC(=O)c1c(NC(=O)c2cccs2)sc(CC)c1-c1cccs1,3,20,20,60*,12,18
O=[N+]([O-])c1ccc(/C=N/Nc2nc(N3CCCCCC3)nc(N3CCCCCC3)n2)o1,0,.,-1,75*,19,36
c1ccc(-c2nnc(OCCN3CCOCC3)c3ccccc23)cc1,42*,-10,13,-6,-2,3
CC(C)Nc1cc(C(C)(C)C)nc2c(-c3ccccc3)cnn12,8,15,9,89*,-8,-10

# Screens: PubChem BioAssay, several laboratories
